According to PubChem BioAssay AID1063 (University of Pittsburgh Molecular Library Screening Center, 2008):
Hit rate of the full screen: of about 200,000 compounds, about 18,000 (9%) were called active. This excerpt belongs to a sample that is enriched for actives. Unmarked numbers belong to inactive results. Cut-off read from the data, not from the text of the source: active = inhibition above about 50%; inactive = the rest.

Test: antileishmanial activity against promastigotes – primary screen (AID 1063);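 note: promastigotes grown with compound for 44 hours at 28 °C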
Settings: Leishmania major promastigotes, resazurin fluorescence viability; at 10 µM; active compounds read high

SMILES	inhibition
CC(c1ccco1)N(C(=O)COc1ccccc1[N+](=O)[O-])c1ccccn1 (stereo not drawn)	1.39%
N=C1C(c2nc3ccccc3s2)=C(O)CN1NC(=O)c1ccc([N+](=O)[O-])cc1	-3.94%
CC(C)(C)C(=O)/C(C#N)=C/c1ccc(O)cc1	-4.15%
CCN(Cc1ccccc1)S(=O)(=O)c1cc(C(=O)O)ccc1OC	-8.56%
COc1ccc(C(=O)NC(=S)Nc2ccc(Cl)cn2)cc1OC	-4.99%
Cc1ccc(C2=Nc3c(ccc4ccccc34)C(c3ccncc3)=NN2)cc1	60% (active)
CCCCOc1ccc(-c2nnc(-c3ccco3)o2)cc1	-7.38%
Cc1nn(-c2ccccc2)c2sc(C(=O)N(Cc3ccco3)C(C)C(=O)NC(C)(C)C)cc12 (stereo not drawn)	85.5% (active)
COc1ccccc1NC(=S)N1CCC(NC(=O)C23CC4CC(CC(C4)C2)C3)CC1	94.4% (active)
O=c1nc(N/N=C/c2ccco2)cn[nH]1	-3.61%
Cc1ccc(-c2cn3cc(C)ccc3n2)cc1	87.7% (active)
S=C(NCc1ccc2c(c1)OCO2)NCc1ccco1	8.29%
COc1ccccc1NC(=O)/C=C/C(=O)O	-7.02%
COC(=O)COc1ccc(C2NC(=O)NC(C)=C2C(=O)NCc2ccccc2)cc1OC (stereo not drawn)	-7.17%
COc1ccc(COC(=O)c2n[nH]c3ccccc23)cc1F	97.5% (active)
N#C/C(C(=O)N1CCOCC1)=C1/SC(Cc2ccc(F)cc2)C(=O)N1c1ccccc1 (stereo not drawn)	-0.55%
CC1CCCN(S(=O)(=O)c2ccc(N(C(=O)c3cnccn3)C(C(=O)NC3CCCCC3)c3cccs3)cc2)C1 (stereo not drawn)	69.2% (active)
COC(=O)CCNC(=O)c1ccc2[nH]c(C)c(C)c2c1	-6.37%
N#Cc1ccc(OCc2nnc(-c3ccc([N+](=O)[O-])cc3)o2)cc1	-3.9%
O=C(O)c1ccc(NC(=O)c2cn(-c3ccccc3)nc2-c2ccc(Cl)cc2)cc1	-2.74%
Cc1cccc2c1N(CC(=O)OC(C)C)C(=O)C2=O	-12.8%

SMILES	inhibition
O=C(NCCCN1CCOCC1)c1ccccc1NS(=O)(=O)c1ccc(F)cc1	-1.28%
O=C(/C=C\NCC(=O)c1ccccc1)c1ccccc1	2.41%
CCOC(=O)N1CCN(C(=O)c2cc3c(-c4ccc(Cl)cc4)nn(C)c3s2)CC1	10.6%
COc1ccc(N2CCN(C(=S)Nc3ccc(S(N)(=O)=O)cc3)CC2)cc1	-7.62%
CCc1ccc2c(c1)C(c1ccc([N+](=O)[O-])cc1)=NNC(c1ccccc1)=N2	60.2% (active)
COc1ccc(S(=O)(=O)N2CCOCC2)cc1C(=O)Nc1nc2ccccc2s1	-3.71%
COc1ccc(C(=O)Nc2cccc(S(C)(=O)=O)c2)cc1	-0.33%
COC(=O)C1=C(N)Oc2cc(C)oc(=O)c2C1c1cccnc1 (stereo not drawn)	42.3%
COc1ccc(Cl)cc1NC(=O)NC(C)C(C)(C)C (stereo not drawn)	16.3%
CCC(=O)Nc1c(S(=O)(=O)c2ccccc2)c2nc3ccccc3nc2n1Cc1ccccc1	32.2%
COC(=O)c1cc2c(ccn2C)n1C	-2.26%
C/C(=N\NC(=O)OC(C)(C)C)c1ccc[nH]1	-3.24%
COc1ccccc1C(c1nnnn1C(C)(C)C)N1CCN(Cc2ccccc2)CC1 (stereo not drawn)	17.2%
NC(=O)C1CCN(Cc2nc3c(Br)cc(Br)cc3c(=O)[nH]2)CC1	-13%
Cc1c(Cl)c([N+](=O)[O-])nn1CC(=O)NCC1CCCO1 (stereo not drawn)	-3.45%
Cc1ccccc1NC(=O)c1ccc(COc2ccc3c(C)cc(=O)oc3c2)cc1	-4.07%
COC(=O)CN1C(=O)N/C(=C/c2ccc(OC)c(C)c2OC)C1=O	-9.01%
COc1cccc2c1OCC(CN1CCN(C3CCCCC3)C(CCO)C1)=C2 (stereo not drawn)	11.6%
O=C1Nc2cc(Cl)c(Cl)cc2N(O)N1c1ccccc1Cl	-6.67%
Cn1cnnc1Sc1ccc(CN2CCN(C3CCCC3)C(CCO)C2)o1 (stereo not drawn)	-0.44%
c1ccc2c(c1)OCCOCCOCCO2	-1.98%

SMILES	inhibition
O=C(COc1ccccc1Cl)Nc1ccc(C(=O)c2ccc(C(=O)O)cc2)cc1	0.1%
COc1cc(-c2nnn(CC(=O)NCc3ccccc3)n2)cc(OC)c1OC	16.3%
CCCc1cc(=O)[nH]c(SCC(=O)N2CCN(S(=O)(=O)c3ccc(C)cc3C)CC2)n1	63% (active)
C(=N\N1CCN(c2ccccn2)CC1)/C1=C(N2CCOCC2)C(=C/c2ccccc2)/CC1	15.2%
COc1ccc(/C=C/C(=O)c2ccc(NS(=O)(=O)c3ccc(C)cc3)cc2)cc1O	99.6% (active)
Cc1cccc(NC(=O)N(Cc2cc3cc(C)cc(C)c3[nH]c2=O)CC2COCCO2)c1 (stereo not drawn)	37.5%
CC(C)OCCCNC(=S)N1CCC(C(=O)c2ccc3c(c2)OCCO3)CC1	-1.34%
COCc1c(N)c(C)nc(Cl)c1C#N	3.91%
S=C(Nc1ccc(Br)cc1Cl)N1CCC2(CC1)OCCO2	-4.82%
CC(=O)OC(COc1ccc(F)cc1)Cn1cnc2ccccc21 (stereo not drawn)	-0.28%
C/C(=N\Nc1ncc(Cl)cc1Cl)c1cccs1	19%
O=C(COc1ccc(Br)cc1F)NC1CCN(Cc2ccccc2)CC1	93.2% (active)
Cn1c(SCC(=O)OC2CCCCC2)nnc1-c1ccc(S(=O)(=O)N2CCCC2)cc1	-0.74%
COc1ccc(OCC(=O)N2CCOCC2)cc1	0.46%
COC(=O)C(C)N=Cc1ccccc1 (stereo not drawn)	-2.89%
OC(COCCC12CC3CC(CC(C3)C1)C2)CN1CCCCC1 (stereo not drawn)	92.4% (active)
CCOC(=O)c1ccc(NC(=O)C2CC(=O)Nc3nc4ccccc4n32)cc1 (stereo not drawn)	-4.72%
C/C(N)=C(/C#N)C(=O)COC(=O)c1cc(-c2cccc(Br)c2)nc2ccccc12	59.9% (active)
CCOC(=O)c1cnc(-n2nc(C)cc2C)nc1Nc1cccc(C(C)=O)c1	4.22%
Cc1ccc(C)c(-n2cc(CN3CCN(C(=O)c4ncn[nH]4)CC3)c(-c3ccccc3)n2)c1	-2.57%
O=C(O)c1cccc(NC(=S)N/N=C/c2c[nH]c3ccccc23)c1	-4.34%
